Drawing on PubChem BioAssay (Tox21), this text covers outcome and Potency for 7 compounds.

A short description of assay [1]: qHTS assay for small molecule agonists of the p53 signaling pathway (AID 651631; calls by dose curve; note: nearly all actives have a fitted effect of over 15% in size). The method in brief:
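Quantitative high-throughput format: 4,000 p53RE-bla HCT-116 cells/well, 5 h pre-incubation, 16 h compound exposure at 37 °C, 2 h room-temperature substrate step, fluorescence intensity measured.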
In general terms: In qHTS, concentration-response curves come from the screen itself.

Assay [2] in a line: qHTS assay for small molecules that induce genotoxicity in human embryonic kidney cells expressing luciferase-tagged ATAD5 (AID 651632). Note: nearly all actives have a fitted effect of over 15% in size. Put shortly: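 Test compounds were delivered by pin tool onto HEK293T reporter cells (2,000/well) expressing ATAD5 fused to luciferase. After 16 hr at 37C, 5% CO2, Amplite was added for 30 min at room temperature and luminescence was measured.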

Assay [3] can be described thus: qHTS assay for small molecule agonists of the p53 signaling pathway - cell viability (AID 651633; calls by dose curve;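 note: p53RE-bla HCT reporter cells with a stable beta-lactamase p53 reporter; series mostly up to about 83 µM; nearly all actives have a fitted effect of over 30% in size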). The method in brief:
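Viability counter-read: CellTiter-Glo luminescence (30 min, room temperature) in the same p53RE-bla plates. These plates had been exposed to compounds for 16 h at 37 C.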

Assay [4] in a line: qHTS assay for small molecules that induce genotoxicity in human embryonic kidney cells expressing luciferase-tagged ATAD5 - cell viability (AID 651634; calls by dose curve; note: nearly all actives have a fitted effect of over 25% in size). The method in brief:
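Quantitative high-throughput format. HEK293T cells expressing ATAD5 fused to luciferase were plated at 2,000 cells/well and treated 15.5 hr with compound versus DMSO. Viability was determined by fluorescent live-cell protease substrate, 30 min at 37C.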

Assay [5] can be described thus: qHTS assay for small molecule disruptors of the mitochondrial membrane potential - cell viability (AID 720634; calls by dose curve;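 note: human HepG2 liver cancer cells; series mostly up to about 83 µM; nearly all actives have a fitted effect of over 20% in size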). Put shortly: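 Same-well counter-screen: following the MMP dye addition, CellTiter-Glo was added to 1 hr compound-treated HepG2 cells and luminescence read after 30 min at room temperature.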
Assay [6] is described as follows: qHTS assay for small molecule disruptors of the mitochondrial membrane potential (AID 720635). Put shortly:
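Mitochondrial membrane potential tracked with Mito-MPS dye, red aggregates (ex 540/em 590 nm) against green monomers (ex 490/em 535 nm). Compound treatment 1 hr at 37C, dye 30 min in HepG2.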

The nature of assay [7]: qHTS assay to test for compound auto fluorescence at 590 nm (red) in HepG2 cells (AID 720674). The method in brief: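 Red autofluorescence (Ex/Em 540/590 nm, Rose Bengal sodium equivalents) was measured in HepG2 cells, 2,000 per well in MEM plus 10% FBS, plated overnight at 37 C. Readings were taken 1 hr after adding 23 nL compound or DMSO, at 37 C and 5% CO2.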
A short description of assay [8]: qHTS assay to test for compound auto fluorescence at 535 nm (green) in HepG2 cells (AID 720675).
Assay [9] in a line: qHTS assay to test for compound auto fluorescence at 460 nm (blue) in HEK293 cells (AID 720678). Put shortly: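 HEK293 cells (2,000 per well, medium with 10% dialyzed FBS) attached for 4-5 hr at 37C, then received compound and stood overnight at 37C, 5% CO2. Blue fluorescence was read at Ex/Em 405/460 nm and expressed relative to triamterene.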
The nature of assay [10]: qHTS assay to test for compound auto fluorescence at 590 nm (red) in HEK293 cells (AID 720679). Put shortly: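 HEK293 cells (2,000/well, medium with 10% dialyzed FBS) attached for 4-5 hr at 37C, received 23 nL compound and were incubated overnight at 37C, 5% CO2. Red fluorescence was then read at 540/590nm Ex/Em, referenced to Rose Bengal sodium.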
Assay [11] is described as follows: qHTS assay to test for compound auto fluorescence at 535 nm (green) in HEK293 cells (AID 720680).
A short description of assay [12]: qHTS assay to test for compound auto fluorescence at 460 nm (blue) in HEK293 cell free culture (AID 720681). The method in brief: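 Blue fluorescence (Ex 405/Em 460 nm, triamterene-equivalent) was read immediately after pin transfer of compound or DMSO into medium (DMEM, 10% FBS) without cells.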
Assay [13] is described as follows: qHTS assay to test for compound auto fluorescence at 535 nm (green) in HEK293 cell free culture (AID 720682). The method in brief: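 Measurement is a direct plate read of green fluorescence (485 nm in, 535 nm out) after compound addition to serum-supplemented DMEM lacking cells, with fluorescein used to express intensities.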
Assay [14] in a line: qHTS assay to test for compound auto fluorescence at 590 nm (red) in HEK293 cell free culture (AID 720683). Put shortly:
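Red-channel autofluorescence of compounds in culture medium (DMEM, 10% FBS), no cells, measured at 540/590 nm. Rose Bengal sodium is the reference fluorophore for equivalence.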

Assay [15] in a line: qHTS assay to test for compound auto fluorescence at 460 nm (blue) in HepG2 cell free culture (AID 720685). Put shortly: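 Cell-free plates of MEM plus 10% FBS received 23 nL compound or DMSO vehicle; blue-channel (405/460 nm) intensity scored against triamterene as reference fluorophore.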
The nature of assay [16]: qHTS assay to test for compound auto fluorescence at 535 nm (green) in HepG2 cell free culture (AID 720686).
A short description of assay [17]: qHTS assay to test for compound auto fluorescence at 460 nm (blue) in HepG2 cells (AID 720687). The method in brief:
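Blue-channel autofluorescence (Ex/Em 405/460 nm, triamterene-equivalent) was measured after 1 hr compound exposure at 37 C, 5% CO2. Cells were HepG2, plated overnight at 37 C in MEM plus 10% FBS.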

Assay [18] has as its target Glucocorticoid receptor (Homo sapiens) (UniProt P04150). The assay can be described thus: qHTS assay to identify small molecule agonists of the glucocorticoid receptor (GR) signaling pathway (AID 720691; active = well fitted activation curve with a large enough effect in the signal ratio in the repeat runs, not every such curve was filed as active; the % refers to the signal ratio; note: potency is the fitted concentration of half-maximal effect). The method in brief:
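A HeLa cervical cancer line expressing GR and a glucocorticoid response element-driven beta-lactamase gene is treated with compounds for 18 h; LiveBLAzer B/G FRET substrate is then applied and fluorescence read.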

The target is the same in assay [19]. The assay can be described thus: qHTS assay to identify small molecule antagonists of the glucocorticoid receptor (GR) signaling pathway (AID 720692; active = well fitted inhibition curve with a large enough effect in the signal ratio in the repeat runs, not every such curve was filed as active; the % refers to the signal ratio). Put shortly:
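GRE-bla HeLa line, dex-stimulated (5 nM final). Compound exposure 18 h, 37 C. Beta-lactamase FRET read after 2 h RT substrate.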

A short description of assay [20]: qHTS assay to test for compound auto fluorescence at 590 nm (red) in HepG2 cell free culture (AID 720684). The method in brief: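 Cell-free; medium MEM + 10% FBS; compound or DMSO added by pintool; read Ex 540/Em 590 nm; Rose Bengal sodium as red reference fluorophore.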

Values joined by “and” are separate entries in the source; they are usually repeats but may differ in a detail not shown here. Identical values can stand only once. Results filed as inconclusive are left out. A structure can be active in one record and inactive in another. Active and inactive are the calls of the source. Unless noted, calls come from the whole dose curve; as a rule, active = well fitted curve in the direction sought with a large enough effect in the repeat runs; inconclusive = weak or mixed curves; inactive = no such curve, though single readings can be large; an effect the other way counts as inactive or inconclusive.

Sequence of Glucocorticoid receptor (Homo sapiens) (P04150 whole entry, looked up): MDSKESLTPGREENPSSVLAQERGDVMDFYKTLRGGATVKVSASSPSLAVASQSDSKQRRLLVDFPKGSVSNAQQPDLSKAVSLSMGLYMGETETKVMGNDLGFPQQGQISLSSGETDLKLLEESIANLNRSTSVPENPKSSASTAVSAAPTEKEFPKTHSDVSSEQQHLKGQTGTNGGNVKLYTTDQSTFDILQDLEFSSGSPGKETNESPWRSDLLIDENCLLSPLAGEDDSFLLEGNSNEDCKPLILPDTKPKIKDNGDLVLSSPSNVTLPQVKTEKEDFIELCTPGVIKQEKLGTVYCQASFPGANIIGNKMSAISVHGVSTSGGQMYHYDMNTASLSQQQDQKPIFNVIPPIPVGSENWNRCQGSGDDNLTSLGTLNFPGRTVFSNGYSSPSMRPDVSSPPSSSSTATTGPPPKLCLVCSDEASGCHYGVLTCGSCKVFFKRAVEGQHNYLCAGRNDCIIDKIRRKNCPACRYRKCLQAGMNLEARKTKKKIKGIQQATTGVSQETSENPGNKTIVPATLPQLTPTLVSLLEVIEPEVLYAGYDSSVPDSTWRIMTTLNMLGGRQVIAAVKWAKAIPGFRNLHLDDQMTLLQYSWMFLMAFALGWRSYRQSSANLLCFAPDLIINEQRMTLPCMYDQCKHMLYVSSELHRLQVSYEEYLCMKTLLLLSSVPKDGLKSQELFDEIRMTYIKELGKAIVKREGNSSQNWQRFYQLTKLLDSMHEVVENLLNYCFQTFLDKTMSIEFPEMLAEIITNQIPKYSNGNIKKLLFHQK

Turning to `O=C1OC(=O)C2CCCCC12` (centres undefined), the compound was classed as inactive in [1], in assay [3], in assay [7], in [8], in assay [9] and in assay [10]. In addition, the compound was classed as inactive in [11], in [12], in [13], in [14], in assay [15] and in assay [16]. Moreover, in assay [17], the compound was classed as inactive. The Potency entry in [2], in assay [4], in [5], in [6], in assay [18] and in assay [19] was “inactive” in each case.

`CCCCC/C=C\CCC=O`: the call in assay [1], in assay [3], in [7], in assay [8], in assay [9] and in [10] was inactive. The compound was called inactive in [11], in assay [12], in assay [13], in assay [14], in [20] and in [15]. Moreover, the compound was classed as inactive in assay [16] and in [17]. Besides, the Potency entry in assay [2], in assay [4], in assay [5], in assay [18] and in assay [19] was “inactive” in each case.

Regarding `COCCc1ccc(OCC(O)CNC(C)C)cc1` (centres undefined), the compound was called inactive in assay [1], in assay [3], in assay [7], in assay [8], in [9] and in assay [10]. Further, the result in assay [11], in assay [12], in [13], in assay [14], in assay [15] and in assay [16] was inactive. The result in assay [17] was inactive. The Potency entry in assay [2], in [4], in assay [5], in [6] and in assay [19] was “inactive” in each case. Further, in assay [18], the Potency entry was “inactive and 10.7 µM (active)”.

For `O=C(O)CCCl`, the compound was classed as inactive in assay [1], in assay [3], in assay [7], in [8], in assay [9] and in [10]. Further, the compound was classed as inactive in assay [11], in assay [12], in [13], in assay [14], in assay [15] and in [16]. In [17], the outcome was inactive. The Potency result in [2], in assay [4], in assay [5], in assay [6], in [18] and in assay [19] was “inactive” throughout.

Consider `O=c1n(CCO)c(=O)n(CCO)c(=O)n1CCO`, for which the outcome in assay [1], in [3], in assay [7], in [8], in assay [9] and in assay [10] was inactive. The compound was classed as inactive in assay [11], in assay [12], in assay [13], in [14], in assay [15] and in assay [16]. In addition, the outcome in assay [17] was inactive. Moreover, the Potency entry in assay [2], in assay [4], in [5] and in [6] was “inactive” in each case.

Consider `CCOC(=O)c1ccc(C)cc1`, for which the result in [1], in [3], in assay [7], in assay [8], in [9] and in assay [10] was inactive. The compound was called inactive in assay [11], in assay [12], in [13], in assay [14], in assay [15] and in [16]. Further, the call in [17] was inactive. For the same compound, the Potency entry in assay [2], in assay [4], in assay [5], in assay [6], in assay [18] and in assay [19] was “inactive” each time.

Take `C[N+](C)(C)CCCCCC[N+](C)(C)C`: the outcome in [1], in assay [3], in assay [7], in assay [8], in assay [9] and in assay [10] was inactive. Further, the compound was called inactive in assay [11], in assay [12], in assay [13], in assay [14], in assay [20] and in assay [15]. For the same compound, the call in assay [16] and in [17] was inactive. In addition, the Potency result in [2], in assay [4] and in assay [5] was “inactive” each time.
